# Results taken from PubChem BioAssay AID463173 (ICCB-Longwood Screening Facility, Harvard Medical School, 2010).
# Screen size: about 52,000 compounds; about 1,700 (3.3%) were called active. The sample holds actives, similar compounds and a random draw of the others, so the mix is not that of the screen. No stated cut-off is given here; in the data, active means survival mostly below about 52% (no sharp cut-off); inactive means mostly above about 56%.
# System: Wild type
# Assay: growth inhibition of S. aureus wild type versus tarO mutant, primary screen, teichoic acid synthesis inhibitors, RN4220, OD600 (AID 463173)
# Conditions: S. aureus RN4220 wild type/DeltatarO growth, OD600, 18 h, stronger effect = lower value, screened at 18.75 µg/mL (by protocol)
row,SMILES,survival
1,CCOc1ccc(CCNC(=O)c2cc3cc4ccc(OC)cc4nc3s2)cc1OCC,101% (inactive)
2,COC(=O)c1ccc(Cn2c(=O)cc(C)c3c(C)nn(C)c32)cc1,53% (inactive)
3,C=CCc1cccc2cc(-c3nc4ccc(C(=O)O)cc4[nH]3)c(=O)oc12,83% (inactive)
4,CC(C)(C)NC(=O)CCSc1nc(-c2ccc3c(c2)OCO3)cc(C(F)(F)F)n1,4% (active)
5,COc1ccccc1N1CCN(Cc2nnc(-c3ccccc3C)o2)CC1,82% (inactive)
6,O=C(NCCc1csc(-c2cccc(F)c2)n1)c1ccco1,69% (inactive)
7,Cc1nc2ccn(Cc3cccs3)c(=O)c2cc1C(=O)NCc1ccc(Cl)cc1,22% (inactive)
8,COc1ccc(-c2cc(C(F)(F)F)nc(NCCc3ccccc3)n2)cc1OC,81% (inactive)
9,COc1ccc(-c2n[nH]c3c2C(c2ccc(O)cc2)N(c2ccc(Br)cc2)C3=O)cc1 (stereo unspecified),11% (active)
10,O=C1CCSC2(C(=O)N(Cc3ccc(F)cc3)c3ccccc32)N1c1cccc(F)c1 (stereo unspecified),74% (inactive)
11,Cn1c(=O)n(C)c2cc(N3CCOCC3)c(NS(=O)(=O)c3ccc(Cl)cc3)cc21,93% (inactive)
12,Cc1ccc(Cn2c(CN3CCC(C(=O)O)CC3)cc3ccccc32)cc1,82% (inactive)
13,Cn1cc(-c2cc3n(n2)CCC(=O)N3CCCC(=O)NCc2ccc(Cl)cc2)c2ccccc21,124% (inactive)
14,Cc1nn(-c2nc(-c3ccc(F)cc3)cc(C(F)(F)F)n2)c(C)c1Br,-2% (active)
15,CCc1ccc(NC(=O)Cn2cnc3sc(C)c(S(=O)(=O)N4CCN(c5ccccc5OC)CC4)c3c2=O)cc1,138% (inactive)
16,CCOC(=O)c1cccc(NC(=O)C(C)n2c(C)c3cnn(-c4ccccc4)c(=O)c3c2C)c1 (stereo unspecified),128% (inactive)
17,CC1=C(C(=O)NCc2cccc(Br)c2)C2(CCCCC2)OC1=O,82% (inactive)
18,COc1cc(C(=O)OCn2c(=O)oc3ccccc32)cc(OC)c1OC,101% (inactive)
19,CC(C)(C)NSc1nc2ccccc2s1,68% (inactive)
20,COc1ccc2[nH]c(=O)c(CN(CCCN3CCOCC3)C(=O)Nc3ccccc3)cc2c1,102% (inactive)
21,CCCCCNC(=O)C(=O)NCC(c1ccc2c(c1)OCO2)N1CCOCC1 (stereo unspecified),68% (inactive)
22,CCc1ccccc1NC(=O)CCCN1C(=O)CCn2nc(-c3cn(C)c4ccccc34)cc21,134% (inactive)

row,SMILES,survival
1,Fc1ccc(Nc2c(-c3ccco3)nc3ccccn23)cc1,69% (inactive)
2,COCCNC(=O)CSc1nc(-c2ccc(C)cc2)nc2c1c(=O)n(C)c(=O)n2C,77% (inactive)
3,Cc1ccc(C(CC(=O)NCC2(c3ccccc3)CCCC2)c2ccccc2)c(O)c1 (stereo unspecified),36% (inactive)
4,CCOc1ccc(OCC)c(NS(=O)(=O)c2ccc3[nH]c(=O)ccc3c2)c1,0% (active)
5,CC(C)OCCCn1c(=O)c2ccccc2n2c(-c3ccccc3F)nnc12,88% (inactive)
6,COc1cc(Cn2c(=O)oc3ccc(C)cc32)ccc1OCCC(C)C,-7% (active)
7,O=C(CSCc1ccccc1Cl)NCc1ccc(Cl)c(Cl)c1,148% (inactive)
8,COc1ccc(-c2nc3ccccc3s2)cc1NC(=O)COc1cccc(C)c1,39% (inactive)
9,Cc1cc(C)cc(N2CC(c3nc(-c4cccc(Cl)c4)no3)CC2=O)c1 (stereo unspecified),32% (inactive)
10,CCOc1ccc(N(CC)C(=O)CCc2nc(-c3ccccc3F)no2)cc1,39% (inactive)
11,COc1ccc(OC)c(NC(=O)Cc2c(C(=O)O)n(C)c3ccc(C)cc23)c1,88% (inactive)
12,CCN(CC)CCNC(=O)c1[nH]c2ccccc2c1Sc1ccc(Cl)cc1,42% (inactive)
13,Cc1cc(C)cc(-n2cnc3cc(C(=O)NCCc4ccccc4)ccc32)c1,73% (inactive)
14,Cc1cc(C)cc(OCC(=O)Nc2c(C(=O)c3ccccc3)oc3ccccc23)c1,78% (inactive)
15,COC(=O)c1ccccc1NC(=O)c1ccc(COc2ccccc2Cl)o1,68% (inactive)
16,Cc1ccc(Cn2c(=O)n(CCc3ccccc3)c(=O)c3c(C)c(C)sc32)cc1,22% (active)
17,NC(=O)CSc1ncc2c(n1)-c1ccccc1N(Cc1cccc(F)c1)S2(=O)=O,73% (inactive)
18,O=C(Nc1ccc2nc(-c3ccccc3)[nH]c2c1)c1ccco1,1% (active)
19,Cc1ccc(Nc2ncccc2C(=O)NC2CCCCC2)cc1,110% (inactive)
20,Cc1ccsc1CN(Cc1ccco1)C(=O)c1ccc(Cl)cc1,65% (inactive)
21,Cc1oc(-c2ccc(Cl)cc2)nc1CN1CCCC(C(=O)NCCc2ccc(Cl)cc2)C1 (stereo unspecified),86% (inactive)
22,O=C(c1ccccc1Cl)n1cc(Cl)cn1,100% (inactive)

row,SMILES,survival
1,COc1ccc(C2C(=O)N(C3CCCCC3)CC(=O)N2C2CCCCC2)cc1 (stereo unspecified),76% (inactive)
2,COc1ccccc1CNC(=O)CCC1N=C2c3ccccc3N=C(SCC(=O)NCCc3ccccc3)N2C1=O (stereo unspecified),129% (inactive)
3,Cc1ccc(CNC(=O)c2cc(-c3ccc(C)cc3)nc3n[nH]c(-c4cccc([N+](=O)[O-])c4)c23)cc1,74% (inactive)
4,CCOc1ccc(C(=O)Nc2cccc(C(=O)OCc3cc(=O)n4cc(C)sc4n3)c2)cc1,81% (inactive)
5,COc1ccc(CCNC(=O)c2cc(C)nc3c2c(C)nn3-c2ccccc2)cc1OC,76% (inactive)
6,Cc1cccc(N2CCN(Cc3cc(=O)oc4cc(C)ccc34)CC2C)c1 (stereo unspecified),84% (inactive)
7,CSc1ncc(C(=O)NCc2ccc(C)cc2)c(C)n1,73% (inactive)
8,COc1ccc(CNC(=O)C(CC(C)C)N2Cc3ccccc3C2=O)cc1 (stereo unspecified),134% (inactive)
9,CC(NC(=O)CN1C(=O)c2cccnc2Oc2ccc(Cl)cc21)c1ccccc1 (stereo unspecified),74% (inactive)
10,Cc1ccccc1C(=O)NC1CCN(CC(=O)NC(C)(C)C)CC1,100% (inactive)
11,COc1ccc(-n2ccnc(NCc3ccccc3OC)c2=O)cc1,85% (inactive)
12,Cc1ccc(Cl)cc1-n1c(SCC(=O)NCc2ccccc2)nc2n[nH]c(C)c2c1=N,72% (inactive)
13,CC(C)(CO)NC(=O)c1cc(-c2ccc(Cl)cc2Cl)on1,123% (inactive)
14,Oc1ccccc1-c1nnc(SCc2ccccc2)o1,103% (inactive)
15,CC1CCCN(S(=O)(=O)c2ccc(S(=O)(=O)N(Cc3cccs3)Cc3cccs3)cc2)C1 (stereo unspecified),112% (inactive)
16,COc1ccc(-c2noc(CCC(=O)N(C)c3cc(Cl)ccc3OC)n2)cc1,20% (inactive)
17,CCc1ccccc1NC(=O)N1CCC(CN2CCc3ccccc3C2)CC1,60% (inactive)
18,CSc1nc2sc3c(c2c(=O)n1-c1ccc(C)cc1)CCCC3,51% (inactive)
19,O=C(Nc1ccc2nc(SCC(=O)N3CCCC3)sc2c1)c1ccc(F)cc1,87% (inactive)
20,O=C(Nc1ccccc1)N1CCN(C(=O)c2nsc3ccccc23)CC1,85% (inactive)
21,CC(C)(C)c1ccc(S(=O)(=O)N2CCC(Oc3ccc(-n4cnnn4)cc3)CC2)cc1,81% (inactive)
22,CC(=O)N1CCC2(CC1)OC(=O)C(C)=C2C(=O)Nc1cccc(Cl)c1C,82% (inactive)

row,SMILES,survival
1,COc1ccccc1N1CCN(c2nc3ccc(C)cc3nc2-n2nc(C)cc2C)CC1,0% (active)
2,Cc1cccc(OCC(=O)Nc2ccc(C(=O)OCc3cc(=O)n4nc(C5CC5)sc4n3)cc2)c1,-4% (active)
3,Cc1cccc(C(=O)Nc2cccc(OCc3cc(=O)n4c(C)csc4n3)c2)c1,79% (inactive)
4,CC(C)Sc1nc2sc3c(c2c(=O)n1Cc1ccccc1)CCCC3,5% (active)
5,CCCN1C(=O)CN(C2CCCCCC2)C(=O)C1c1ccc(OCC)c(OC)c1 (stereo unspecified),120% (inactive)
6,COC(=O)c1c(SC)nc2ccccc2c1OCc1ccc(C)cc1,75% (inactive)
7,Cc1ccc(NC(=O)N2CCN(C(=O)c3nsc4ccccc34)CC2)cc1C,-6% (active)
8,Cc1cc(C)n(-c2nc3ccccc3nc2Nc2ccc(C(C)C)cc2)n1,5% (active)
9,CCOC(=O)c1c(S(=O)(=O)N2CCC(C(=O)Nc3ncccc3C)CC2)c(C)n(C)c1C,72% (inactive)
10,CN(C)c1oc(/C=C/c2ccc(F)cc2)nc1C#N,87% (inactive)
11,Cc1cc(=O)n(Cc2ccc(Cl)cc2)c2c1c(C)nn2-c1ccccc1,131% (inactive)
12,O=C(O)CCSc1nnnn1-c1ccccc1,114% (inactive)
13,CCCCc1ccc(NC(=O)c2ccc3c(c2)CCN3S(=O)(=O)CC)cc1,80% (inactive)
14,COc1cc(OC)c(NC(=O)CN(C)S(=O)(=O)c2ccc3c(c2)CCCC(=O)N3)cc1Cl,1% (active)
15,COc1cccc(OCc2nc3ccccc3n2CCOc2ccc(C)cc2)c1,62% (inactive)
16,Cc1ccc(-n2c(=O)[nH]c3cc(C(=O)NCCc4ccccc4)ccc3c2=O)cc1,85% (inactive)
17,CCCCOc1ccccc1CC1C(=O)Nc2ccc(Br)cc21 (stereo unspecified),3% (active)
18,CCn1c2ccccc2c2cc(CN3CCN(Cc4ccccc4F)CC3)ccc21,4% (active)
19,CCc1ccccc1N1CC(c2nc3ccccc3n2CCOc2ccc(Cl)c(C)c2)CC1=O (stereo unspecified),2% (active)
20,CCN(C(=O)Cn1nc(Cc2ccncc2)c2ccccc2c1=O)c1ccc(OC)cc1,74% (inactive)
